# Screening data as filed in PubChem.
# The list is not random: actives were taken first. Their share in the collection is about 28%.
# Pyk2 oligo antag – antagonists of Pyk2 self-association, primary screen, Q293 cells, FERM NanoBiT luminescence, HTS; actives 0.83% (n = 99,000); Protein-tyrosine kinase 2-beta (Homo sapiens), Q14289; hits give low values; z-score (the deposit names both 25 µM and 10 µM);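 active = Z-score of -3 or lower, scaled per plate to the spread of control and sample wells; inactive = z-score above -3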;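 also: negative z-score means lost luminescence so less FERM oligomerization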
# CYP2C9 inhib – blockers of cytochrome P450 2C9 activity – biochemical, luminescence, ADME assay, primary screen. P11712. CYP2C9 Supersomes, luciferin-H conversion. actives 20% (n = 96,000). inhibition, % at 5 µM;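 active = blocking of liver enzyme CYP2C9 beyond about 50% at 5 µM, limit read from the data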
# CYP2C19 inhib – blockers of cytochrome P450 2C19 activity – biochemical, luminescence, ADME assay, primary screen. P33261. CYP2C19 Supersomes, luciferin-H EGE luminescence, 30 min. inhibition, % at 5 µM. actives 21% (n = 96,000);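 active = CYP2C19 inhibition above a set limit at 5 µM in the primary screen, cut at about 50% in these data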
# Target sequence (P33261 whole entry, looked up): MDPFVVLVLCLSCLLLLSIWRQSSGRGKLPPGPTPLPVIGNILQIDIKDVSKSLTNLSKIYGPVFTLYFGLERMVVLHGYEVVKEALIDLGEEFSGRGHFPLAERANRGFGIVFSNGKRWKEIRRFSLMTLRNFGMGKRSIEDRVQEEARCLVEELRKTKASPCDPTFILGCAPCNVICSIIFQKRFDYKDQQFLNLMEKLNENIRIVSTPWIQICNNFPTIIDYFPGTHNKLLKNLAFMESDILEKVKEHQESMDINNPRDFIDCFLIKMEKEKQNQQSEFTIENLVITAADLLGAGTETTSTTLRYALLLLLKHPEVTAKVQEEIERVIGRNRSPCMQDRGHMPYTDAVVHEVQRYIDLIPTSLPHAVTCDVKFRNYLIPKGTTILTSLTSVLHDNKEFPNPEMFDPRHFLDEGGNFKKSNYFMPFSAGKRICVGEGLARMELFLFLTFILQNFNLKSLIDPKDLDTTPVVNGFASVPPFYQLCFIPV
# CYP2C9 activ – human CYP2C9 activators, primary screen, biochemical, luminescence; actives 1.4% (n = 96,000); recombinant CYP2C9, luciferin-H conversion; hits give high values; factor 1 = untreated enzyme, 0 = blocked; activation factor at 5 µM; Cytochrome P450 2C9 (Homo sapiens), P11712; AID 1024, 2008;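 active = activation factor of 2 or more for CYP2C9 at a 5 µM dose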
# CYP2C19 act – human CYP2C19 activators, primary screen, biochemical, luminescence. activation factor at 5 µM. 96,000 tested, under 10 active. recombinant CYP2C19, luciferin-H EGE luminescence; hits give high values; 0 = fully inhibited enzyme, 1 = untreated enzyme. AID 1025, 2008. Cytochrome P450 2C19 (Homo sapiens), P33261;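 active = activation factor of at least 2 at 5 µM in the primary screen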
# Numbers stand for hits; . = inactive; / = no result given.
SMILES,Pyk2 oligo antag,CYP2C9 inhib,CYP2C19 inhib,CYP2C9 activ,CYP2C19 act
COc1ccc(OC)c(S(=O)(=O)N(C)CC(=O)N2CCN(c3ccccc3F)CC2)c1,.,68,76,.,.
Cc1cc(NC(=O)CSc2nc(CC(C)(C)C)nc3c2c(=O)n(C)c(=O)n3C)no1,/,63.0,.,.,.
Cc1cc(NC(=O)COC(=O)[C@H](Cc2c[nH]c3ccccc23)NC(=O)c2ccc(F)cc2)no1,.,76,.,.,.
CCOC(=O)Cn1c(S(=O)(=O)Cc2cccc(F)c2)nc(-c2ccccc2)c1-c1ccccc1,.,.,.,.,.
Cc1sc2c(c1C)CN(Cc1ccncc1)CN2C(=O)c1ccco1,.,91.0,77.2,.,.
CCN(CC)C(=O)CNC(=S)N(CCCN1CCOCC1)Cc1cccs1,.,/,/,/,/
O=C(CSc1nc2cc(Cl)ccc2s1)N1CCN(C(=O)c2ccco2)CC1,.,86,86,.,.
COc1ccc(CN(C)C2CCCCC2)c(C)c1C,.,.,76,.,.
COC(=O)CCN(c1ccccc1)S(=O)(=O)c1ccc(OC)cc1,.,.,.,.,.
Cc1ccc(C(C(=O)NCc2ccco2)N(C(=O)CNC(=O)c2cccs2)c2c(C)cc(C)cc2C)cc1 (stereo not drawn),.,.,.,.,.
CC(C)(C)c1nnc2sc(SCC(=O)N3CCCc4ccccc43)nn2c1=O,.,.,71.2,.,.
Nc1nnc(SCc2cccnc2)s1,.,.,.,.,.
CC1CCc2c(C(=O)NCCCN3CCOCC3)csc2C1 (stereo not drawn),.,.,.,.,.
CC(NC(=O)Cc1cccs1)C(c1cccs1)N1CCOCC1 (stereo not drawn),.,/,/,/,/
CCOC(=O)CCSc1nnc(-c2cccnc2)n1-c1ccccc1OC,.,.,54,.,.
O=C1NC(c2ccc3c(c2)OCO3)Oc2ccccc21 (stereo not drawn),.,79,96,.,.
Cc1cc(C)c2cc(CN(Cc3ccco3)C(=O)NCc3ccccc3)c(=O)[nH]c2c1,.,55,.,.,.
COc1cc(CC(=O)Nc2ccc(S(=O)(=O)N(C)C)cc2)cc(OC)c1OC,.,.,.,.,.
COC(=O)C(C)N(C(=O)c1ccc(C(=O)c2ccccc2)cc1)c1c(C)cccc1C (stereo not drawn),.,98,94,.,.
O=C(c1ccc(Cn2c(=O)[nH]c3ccccc3c2=O)cc1)N1CCN(c2ccc(Cl)cc2)CC1,.,.,.,.,.
CC1(C)N(O)CC(c2cccs2)=[N+]1[O-],.,.,.,.,.
Cc1cccc(NC(=O)COc2nsnc2N2CCOCC2)c1,.,.,55.7,.,.
O=C(OCC(=O)N1c2ccccc2Sc2ccccc21)C1CC(=O)N(Cc2ccco2)C1 (stereo not drawn),.,88.9,70.4,.,.
CCN(CC(=O)Nc1c(C(=O)OC)[nH]c2ccccc12)c1ccc2c(c1)OCO2,.,70,50,.,.
Cc1ccc(/C=C2\OC(=O)c3ccccc32)cc1,.,.,.,.,.
SMILES,Pyk2 oligo antag,CYP2C9 inhib,CYP2C19 inhib,CYP2C9 activ,CYP2C19 act
COc1cc(O)oc1C=Nc1ccc(Cl)cc1,.,.,.,.,.
COc1ccccc1N1CCN(c2nc3ccccn3c(=O)c2C=O)CC1,.,.,71,.,.
COc1ccccc1N1CCN(C(=O)/C=C/c2ccc3c(c2)OCO3)CC1,.,.,.,.,.
Cc1cc(NC(=O)c2ccc3c(c2)C(=O)N(CCC(C)C)C3=O)no1,.,.,.,.,.
CC(C)(C)C(=O)NC(=S)Nc1ccccc1C(N)=O,.,/,/,/,/
COc1ccccc1N1CCN(C(=O)CN(c2cc(C)cc(C)c2)S(C)(=O)=O)CC1,.,.,.,.,.
CCCN(CCC)S(=O)(=O)c1ccc(C(=O)N2CCOCC2)cc1,.,.,.,.,.
COc1cc2c(cc1OC)-c1cc(N3CCCc4ccccc43)nc(=O)n1CC2,.,69,60,.,.
CCC(C)C(=O)Nc1nc(C)c(-c2csc(Nc3cc(Cl)ccc3OC)n2)s1 (stereo not drawn),/,.,.,.,.
COc1ccc(C(=O)NC(=O)COC(=O)C2COc3ccccc3O2)cc1 (stereo not drawn),.,.,.,.,.
COc1ccc(C(=O)OCC(=O)c2ccccc2)cc1S(=O)(=O)N1CCOCC1,.,55.7,77.7,.,.
COc1ccccc1NS(=O)(=O)c1ccc(O)cc1,.,.,86,2.3,.
N#CCCN(C(=O)CSc1nc(-c2ccccc2)cn1N)c1ccc(F)cc1,.,.,.,.,.
COC(=O)CC1=C(C(=O)OC)C(c2ccc3c(c2Cl)OCO3)C(C#N)=C(N)O1 (stereo not drawn),.,.,.,.,.
CCOC(=O)C1=C(C)NC(=O)NC1/C=C/c1ccccc1 (stereo not drawn),.,.,.,.,.
COc1ccc(NC(=O)C2CCCN2S(=O)(=O)c2ccc3c(c2)CCC(=O)N3)cc1 (stereo not drawn),/,90,.,.,.
CCCCOc1ccc(NC(=O)C(=O)NCCC2=CCCCC2)cc1,.,.,.,.,.
Cc1ccc(NC(=O)c2ccc(CN3CCc4ccccc4C3)cc2)cc1,.,.,.,.,.
CCc1ccc(NC(=O)C(C)Oc2nnc(-c3cccs3)c(-c3cccs3)n2)cc1 (stereo not drawn),.,68,.,.,.
Cc1ccccc1C(=O)NC1CCN(C(=O)N2CCOCC2)CC1,.,/,/,/,/
CC(C)(C)NC(=O)CN(Cc1cccs1)C(=O)CCC(=O)Nc1nccs1,.,.,.,.,.
O=C(Cn1cnc2ccccc2c1=O)NCC(=O)N1CCN(c2ccccn2)CC1,.,.,.,.,.
Cc1cccc(N2CCN(C(=O)c3cccn4c(=O)c5c(C)c(C)sc5nc34)CC2)c1C,.,96,92,.,.
CCCCNC(=O)c1onc(CSc2cccc(C)c2)c1C(=O)O,/,75.9,.,.,.
NC(=O)c1ccsc1NC(=O)C1CCCN1S(=O)(=O)c1ccc(Cl)cc1 (stereo not drawn),.,77.9,60.9,.,.
SMILES,Pyk2 oligo antag,CYP2C9 inhib,CYP2C19 inhib,CYP2C9 activ,CYP2C19 act
Cc1ccccc1Nc1nnc(C)c(=O)n1N,.,.,.,.,.
CC(C)C(c1nnnn1Cc1ccccc1)N(Cc1ccco1)Cc1cccs1 (stereo not drawn),.,88.8,95.8,.,.
CCOC(=O)c1ccc(NC(=O)C2CCCO2)cc1 (stereo not drawn),.,.,.,.,.
Nc1ccc2nc(-c3ccccc3)sc2c1,.,51,72,.,.
CCOc1cc(/C=N/NC(=O)c2cccc([N+](=O)[O-])c2)ccc1OS(=O)(=O)c1ccccc1,.,59,57,.,.
CCc1nc(SCC(=O)Nc2nccs2)c2oc3ccccc3c2n1,.,76,.,.,.
